# Sm TGR inh – blocks Schistosoma mansoni thioredoxin glutathione reductase. purified TGR, DTNB reduction, TNB absorbance 405 nm. Potency, µM (series often up to 114 µM), inactives show top-dose activity change, negative = inhibition, actives largely listed as inhibitors. Q962Y6. actives 3% (n = 360,000). AID 485364; note: nearly all actives have a fitted effect of over 60% in size
#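 First, TGR (20 nM dispensed) and NADPH were mixed with compound. Second, a 15 min room-temperature incubation followed. Third, further NADPH and then DTNB were added to start the reaction. Finally, TNB absorbance was monitored kinetically.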
# LmPK inh – LmPK (Leishmania mexicana) enzyme inhibition | purified LmPK, Kinase-Glo ATP luminescence, 1 h | Q27686 | AID 1721 | Potency, µM (top dose mostly 57.5 µM), for inactives: at the highest dose activity change, negative = inhibition, hits mostly inhibitors | actives 0.37% (n = 290,000)
# Target sequence (Q27686 whole entry, looked up): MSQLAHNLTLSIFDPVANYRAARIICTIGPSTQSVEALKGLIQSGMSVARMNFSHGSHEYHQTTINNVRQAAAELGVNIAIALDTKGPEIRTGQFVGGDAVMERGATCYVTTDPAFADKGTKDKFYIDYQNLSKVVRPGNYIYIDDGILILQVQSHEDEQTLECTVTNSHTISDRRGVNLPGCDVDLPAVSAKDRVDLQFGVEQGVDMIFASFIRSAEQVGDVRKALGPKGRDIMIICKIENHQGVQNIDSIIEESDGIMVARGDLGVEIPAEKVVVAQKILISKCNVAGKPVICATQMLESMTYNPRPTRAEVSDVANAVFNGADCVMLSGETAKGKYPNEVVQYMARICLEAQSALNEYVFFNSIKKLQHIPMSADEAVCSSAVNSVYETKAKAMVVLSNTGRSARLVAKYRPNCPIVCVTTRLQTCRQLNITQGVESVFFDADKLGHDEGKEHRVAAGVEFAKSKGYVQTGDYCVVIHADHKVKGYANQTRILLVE
#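 Kinase-Glo luminescence read after 1 h RT reaction of 0.1 nM LmPK with 0.5 mM PEP and 0.1 mM ADP. Activity scaled between uninhibited and enzyme-free controls.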
# TbPYK inhibitor – inhibitors of Trypanosoma brucei pyruvate kinase; TbPYK enzyme, Kinase-Glo Plus ATP luminescence, 45 min; Q57TT1; actives 0.12% (n = 410,000); Potency, µM (doses to about 76.8 µM), inactives show at the highest dose activity, negative = inhibition, usual class: inhibitors; note: nearly all actives have a fitted effect of over 50% in size
#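 TbPYK + substrate in 50 mM TEA pH 7.2, 100 mM KCl, 10 mM MgCl2, 0.05% BSA, 0.01% Tween-20; cpd pinned; ADP 130 uM final; 45 min RT; Kinase-Glo Plus 10 min; luminescence endpoint.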
# AMA1-RON2 inh – disrupts binding of P. falciparum AMA1 to RON2; actives 0.2% (n = 360,000); Potency, µM (highest dose often 58.2 µM), for the others: top-dose activity change, negative = inhibition, usual class: inhibitors; AlphaScreen AMA1-biotinylated RON2 peptide binding;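 note: 0% = vehicle wells and -100% = peptide control; nearly all actives have a fitted effect of over 45% in size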
#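 AMA1 (3D7) with his tag at 25 nM final met compounds first, then biotinylated RON2 peptide at 25 nM; detection used donor plus acceptor beads, 10 µg/mL apiece, read by AlphaScreen after 30 min at room temperature.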
# RE007 growth inh – less growth of the S. pombe RE007 Vpr strain. S. pombe RE007 Vpr strain, BacTiter-Glo ATP luminescence, 24 h. Potency, µM (doses to about 92.2 µM), inactives show top-dose activity change, negative = less growth, actives largely listed as inhibitors. actives 0.21% (n = 360,000). AID 651644; active = well fitted falling curve with a large enough effect; inconclusive = small, poorly fitted or top-dose-only effect; inactive = no such curve, though single readings can be large or run the other way; note: nearly all actives have a fitted effect of over 50% in size
#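 Fission yeast RE007 carrying one integrated HIV-1 vpr copy, seeded at OD 0.01 in PMG+AL medium with 23 nL pinned compound. Grown 24 h at 30 degrees; viability read by BacTiter-Glo luminescence after 5 min.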
# Numbers without * were called inactive; ? = inconclusive; . = no result given; [ ] = dose if it differs, or a comment. In the library only some 3.2% were active in any assay of this set; here they are far more common. Unless noted, calls come from the whole dose curve; as a rule, active = well fitted curve in the direction sought with a large enough effect; inconclusive = small, poorly fitted or top-dose-only effect, or another doubt; inactive = no such curve, though single readings can be large; an effect the other way counts as inactive or inconclusive. Unless noted, % is set by controls: 0 for no effect and ±100 for the full control effect; potency is the fitted concentration of half-maximal effect.
SMILES,Sm TGR inh,LmPK inh,TbPYK inhibitor,AMA1-RON2 inh,RE007 growth inh
COc1ccc(OC)c(C2C(C(=O)c3ccco3)=C(O)C(=O)N2CCN2CCOCC2)c1 (centres undefined),?,-5%,.,.,.
CC(=O)c1cccc(NC(=O)c2nc3ccccc3nc2N2CCCCC2)c1,7%,.,0%,.,.
COc1cc(Cl)cc2c1Sc1ccccc1/C2=C/CCN(C)C,18µM*,7%,1%,?,-29%
CC(=O)Nc1sc(N/N=C/c2ccccc2F)nc1-c1ccc(C)cc1,32µM*,11%,-4%,-1%,-1%
OC(C#CCN1CCCC1)(c1ccccc1)c1cccnc1 (centres undefined),32µM*,3%,2%,0%,-5%
COc1ccccc1C1Nc2cccc3cccc(c23)N1,?,0%,-9%,-28%,7.1µM*
COC(=O)C1=C(C)N(c2ccc(F)c(Cl)c2)C(=O)C1,25µM*,0%,2%,-2%,-11%
CCc1cccc(NC(=O)CN(C)S(=O)(=O)c2ccc3c(c2)n(C)c(=O)c(=O)n3C)c1,-1%,.,5%,.,.
O=C(Nc1nnc(S(=O)(=O)N2CCCc3ccccc32)s1)c1ccc(Cl)cc1,7%,.,-3%,.,.
CCOc1cc(CNc2ccc(N(C)C)cc2)cc(Br)c1OCC(=O)NC(C)(C)C,-31%,1%,-12%,25µM*,?
Cc1ccc(CNC(=O)CSc2ncc3c(n2)-c2cc(Cl)ccc2N(C)S3(=O)=O)cc1,2%,.,-3%,.,.
O=C(/C=C/Nc1ccc(Br)cc1F)c1ccco1,-21%,?,-14%,-27%,?
Cc1cc(=O)[nH]c2nnc(SCC(=O)Nc3ccc(F)cc3F)n12,14%,.,-2%,.,.
COc1cccc(C2C(C(=O)c3sc(C)nc3C)=C(O)C(=O)N2CCN2CCOCC2)c1 (centres undefined),-16%,1%,1%,2%,13%
COc1ccc(N2C(=O)NC(=O)/C(=C\c3ccc([N+](=O)[O-])s3)C2=O)cc1,7.9µM*,-7%,?,-9%,-27%
COc1ccc(C(NC(=O)/C=C/c2ccco2)c2ccc(OC)c(OC)c2)cc1OC,8.9µM*,1%,-27%,-12%,4%
Cc1ccc(S(=O)(=O)N2CCN(Cc3cc(Br)ccc3O)CC2)cc1,-9%,.,3%,.,.
Cc1[nH]c(=O)c(C#N)c2c1CCCC2,-6%,-7%,-3%,5%,-2%
N#CC1=C2SCN(C3CCCCC3)CN2C(=O)CC1c1ccc(Cl)cc1 (centres undefined),7.9µM*,.,?,.,.
Cc1ccc2nc(NC(=O)CSc3nccn3Cc3ccccc3)sc2c1,0%,.,-1%,.,.
O=c1[nH]c2ccc(NC(=S)Nc3ccccc3Cl)cc2[nH]1,50µM*,2%,-1%,1%,-2%
Cc1cc(N2C(=O)C(O)=C(C(=O)c3cc4ccccc4o3)C2c2cccs2)no1 (centres undefined),56µM*,1%,-6%,-1%,-8%
CC(C)[C@@]1(NC(=O)[C@@H]2C[C@@H]3c4cccc5[nH]cc(c45)C[C@H]3N(C)C2)O[C@@]2(O)[C@@H]3CCCN3C(=O)[C@H](Cc3ccccc3)N2C1=O,-14%,-12%,-2%,0%,-2%[18.4 µM]
Nc1ccc(C(=O)N/N=C/c2cn(Cc3ccc(F)cc3)c3ccccc23)cc1,2%,4%,1%,21%,-4%
CCOC(=O)c1cccc(NC(=O)CSc2cc(=O)n(C)c3ccccc23)c1,-3%,.,-10%,.,.
SMILES,Sm TGR inh,LmPK inh,TbPYK inhibitor,AMA1-RON2 inh,RE007 growth inh
Cc1oc2ncn(CC(C)C)c(=O)c2c1C(=O)NCCCN1CCCCC1C (centres undefined),8%,.,2%,.,.
O[C@@H]1CO[C@H]2[C@@H]1OC[C@@H]2O,.,.,-13%,.,.
COCc1cc(C)nc(N/N=C/c2ccc(-c3ccc(Cl)cc3[N+](=O)[O-])o2)c1C#N,8.9µM*,5%,0%,-21%,-13%
COc1ccc(C(C(C(=O)c2ccco2)N2CCOCC2)N2CCOCC2)cc1 (centres undefined),45µM*,-2%,5%,-6%,-6%
CCOC(=O)c1cc(C)n(CC2CCC(C(=O)Nc3ccc(OC)cc3)CC2)c1C (centres undefined),-10%,.,-1%,.,.
Cc1ccc(-c2cnc(C3CC3)o2)cc1S(=O)(=O)Nc1ccc(F)cc1Cl,-3%,.,-13%,.,.
